Screens (PubChem)
CYP2C9 inh: blocks human cytochrome P450 2C9. P11712. CYP2C9 Supersomes, luciferin-H conversion, luminescence. inhibition, % at 5 µM. hit rate 20% among 96,000;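 active = blocking of liver enzyme CYP2C9 beyond about 50% at 5 µM, limit read from the data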
CYP2C19 inhib: blocks human cytochrome P450 2C19; P33261; CYP2C19 Supersomes, luciferin-H EGE luminescence, 30 min; inhibition, % at 5 µM; hit rate 21% among 96,000;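 active = CYP2C19 inhibition above a set limit at 5 µM in the primary screen, cut at about 50% in these data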
Target sequence (P33261 whole entry, looked up): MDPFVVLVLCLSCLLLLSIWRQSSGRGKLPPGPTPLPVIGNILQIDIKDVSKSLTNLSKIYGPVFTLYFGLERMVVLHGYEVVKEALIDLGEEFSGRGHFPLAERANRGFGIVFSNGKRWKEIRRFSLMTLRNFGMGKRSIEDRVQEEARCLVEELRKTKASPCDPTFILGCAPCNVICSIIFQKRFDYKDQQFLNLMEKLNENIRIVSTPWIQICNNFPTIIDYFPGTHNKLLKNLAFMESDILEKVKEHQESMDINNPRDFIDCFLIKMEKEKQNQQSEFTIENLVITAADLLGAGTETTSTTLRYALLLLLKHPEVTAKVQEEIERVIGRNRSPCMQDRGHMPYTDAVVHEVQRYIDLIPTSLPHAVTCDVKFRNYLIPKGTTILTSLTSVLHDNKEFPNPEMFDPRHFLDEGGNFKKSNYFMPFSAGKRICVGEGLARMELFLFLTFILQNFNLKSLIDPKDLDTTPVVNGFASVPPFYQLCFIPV
Measles CPE: protection of cells from measles virus | Measles virus-infected cells, CPE protection, absorbance | protection (pct of control), % at 4 µM | hit rate 1.5% among 140,000 | AID 841; in the data active = protection mostly above about 24%, no sharp cut-off; inactive = mostly below about 26%
CYP2C19 act: increases human CYP2C19 enzyme activity; activation factor at 5 µM; P33261; 96,000 tested, under 10 active; recombinant CYP2C19, luciferin-H EGE luminescence; hits give high values; 0 = fully inhibited enzyme, 1 = untreated enzyme;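 active = activation factor of at least 2 at 5 µM in the primary screen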
CYP2C9 activ: CYP2C9 (human) activation. AID 1024. recombinant CYP2C9, luciferin-H conversion, luminescence; hits give high values; factor 1 = untreated enzyme, 0 = blocked. P11712. activation factor at 5 µM. hit rate 1.4% among 96,000;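 active = activation factor of 2 or more for CYP2C9 at a 5 µM dose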
Of the large screens only hits and unclear results are named; the others gave an inactive call. The list is not random: actives were taken first. Their share in the collection is about 22%.

O=C(c1cccc(-c2nnc(-c3ccccc3)o2)c1)N1CCCCC1	CYP2C9 inh 62, CYP2C19 inhib 56
COC(=O)c1c(C(=O)OC)c(-c2ccccc2)n2c1CS(=O)C2 (stereo not drawn)	none
Fc1ccc(C(c2nnnn2C2CCCC2)N2CCN(Cc3ccccc3)CC2)cc1 (stereo not drawn)	none
CC(=O)c1ccc2c(c1)Nc1ccccc1S2	CYP2C9 inh 57
FC(F)(F)c1cc(-c2ccccc2)nc(NCc2cccnc2)n1	CYP2C9 inh 72.7, CYP2C19 inhib 92.7
CC(=O)Nc1cccc(NC(=O)CSc2nc3ccccc3o2)c1	none (no result: CYP2C9 inh, CYP2C19 inhib, CYP2C19 act, CYP2C9 activ)
CCSC1=C(C#N)C(c2ccccc2Cl)CC(=O)N1 (stereo not drawn)	none
CCN(CC)S(=O)(=O)c1cc(OC)c(Cl)cc1Cl	CYP2C19 inhib 97, CYP2C9 activ 3
COC(=O)c1ccc(C(C(=O)NCc2ccccc2)N(Cc2cccs2)C(=O)c2cnccn2)cc1 (stereo not drawn)	none
Nc1c(C(=O)Nc2ccc3c(c2)OCCO3)nnn1CCc1ccccc1	CYP2C9 inh 79, CYP2C19 inhib 57
O=C(O)c1c(F)c(F)c(F)c(F)c1-c1ccc(Cl)cc1	none
O=C(Nc1ccccc1[N+](=O)[O-])C1=C(O)CCn2c1nc1ccccc12	none
Cc1ccnc(NC(=S)NC(=O)/C=C/c2ccco2)c1	CYP2C9 inh 53
COc1ccc(OC)c(NC(=O)C2C3CC4OC(=O)C2C4C3)c1 (stereo not drawn)	none (no result: CYP2C9 inh, CYP2C19 inhib, CYP2C19 act, CYP2C9 activ)
O=C1c2ccccc2C(=O)N1c1nc2nccc(-c3ccccc3)n2n1	none
COc1ccccc1C(=O)Nc1ccc2c(c1)OCO2	CYP2C19 inhib 90
Cc1ccc2nsnc2c1NC(=O)c1cccnc1Cl	none (no result: CYP2C9 inh, CYP2C19 inhib, CYP2C19 act, CYP2C9 activ)
COC(=O)Nc1ccc(S(=O)(=O)N2CCN(c3ccc(F)cc3)CC2)cc1	none
CSc1nc2c(c(=O)[nH]1)C(c1ccncc1)C(C(=O)OC(C)C)=C(C)N2 (stereo not drawn)	CYP2C19 inhib 89
O=C1c2ccccc2C(Nc2ccc(Cl)cc2)N1CCN1CCOCC1 (stereo not drawn)	CYP2C19 inhib 75
COc1ccc(-n2c(Cc3cccn3C)nnc2SCC(=O)Nc2ccccc2)cc1	CYP2C9 inh 80
O=c1[nH]ncn2cccc12	none
CC1Oc2ccccc2N(Cc2ccccc2F)C1=O (stereo not drawn)	CYP2C9 inh 66.9, CYP2C19 inhib 89.8
CCCCCCn1cc(C(=O)O)c(=O)c2ccccc21	none
CC(C)(C)NC(=O)CN(C(=O)CNC(=O)c1cccs1)c1ccc2c(c1)OCCO2	CYP2C9 inh 80
O=c1c2ccccc2nc(SCc2cn3ccsc3n2)n1-c1ccccc1F	CYP2C9 inh 99, CYP2C19 inhib 77
CCOc1ccc(Cl)cc1S(=O)(=O)N1CCN(c2ccc(C)c(C)c2)CC1	CYP2C9 inh 60, CYP2C19 inhib 100
CCOC(=O)c1c(NC(=O)CSc2nc3ccccc3c(=O)n2-c2ccc(F)cc2)sc(C(C)=O)c1C	Measles CPE 33 (no result: CYP2C9 inh, CYP2C19 inhib, CYP2C19 act, CYP2C9 activ)
COCCNC(=O)CN1C(=O)COc2ccc(Cl)cc21	none (no result: CYP2C9 inh, CYP2C19 inhib, CYP2C19 act, CYP2C9 activ)
O=c1[nH]c(NCCO)nc2ncn(Cc3ccccc3)c12	none
CCOC(=O)c1nnn(-c2nonc2N)c1-c1ccc(C)cc1	none
Cc1ccc(S(=O)(=O)c2ccc(Cl)cc2)cc1S(=O)(=O)N1CCOCC1	CYP2C9 inh 69, CYP2C19 inhib 79
CCCCNC(=O)Nc1ccccc1C(=O)NCc1ccco1	none
CCCOc1cccc(-c2nnc(N)s2)c1	none
O=C(NCc1ccc2c(c1)OCO2)c1ccncc1	CYP2C19 inhib 68
COc1ccc(Cl)cc1NC(=O)C(C)OC(=O)c1ccc(NS(=O)(=O)c2ccc3[nH]c(=O)[nH]c3c2)cc1 (stereo not drawn)	Measles CPE 48.1 (no result: CYP2C9 inh, CYP2C19 inhib, CYP2C19 act, CYP2C9 activ)
COc1ccc(N2CCN(C(=O)CCCn3c(=S)[nH]c4cc5c(cc4c3=O)OCO5)CC2)cc1	CYP2C9 inh 74.0
O=S(=O)(c1ccccc1)N(Cc1ccccc1)c1ccccn1	CYP2C9 inh 57, CYP2C19 inhib 67
O=C(CSc1nnc(COc2ccccc2)n1-c1ccccc1)c1cccs1	CYP2C9 inh 96.8, CYP2C19 inhib 97.5
Cc1nc(N2CCN(Cc3ccccc3)CC2)nc2c1C(=O)CCC2	CYP2C19 inhib 55
CCN(CC)S(=O)(=O)c1ccc(Cl)c(OC)c1	CYP2C19 inhib 89, CYP2C9 activ 2.4
COc1ccc(-c2nnc(-c3cccnc3)o2)cc1	none
COc1cc(C(=O)OCC(=O)NCc2ccccc2)cc(NC(=O)c2ccco2)c1OC	none
CCOc1ccc(S(=O)(=O)N(CC(=O)N/N=C/c2ccc(-c3ccc([N+](=O)[O-])cc3)o2)c2ccccc2)cc1	CYP2C9 inh 62.0
CC12CN3CC(C)(CN(C1)C3c1ccc(Br)cc1)C2=O (stereo not drawn)	none
CNc1ccc(Br)cc(C(=O)/C=C/c2cccc(OC)c2)c1=O	none (no result: CYP2C9 inh, CYP2C19 inhib, CYP2C19 act, CYP2C9 activ)
Cc1cc(C)c2c(c1)/C(=C/C(=O)c1ccc(Br)s1)C(=O)N2	none
O=C(c1cccc(S(=O)(=O)N2CCCC2)c1)N1CCN(c2ccccc2F)CC1	CYP2C9 inh 80, CYP2C19 inhib 93
CN(CCO)c1nc(N)c2c(N)nc3c(c2c1C#N)CC(=O)N3C1CCCC1	CYP2C9 inh 75
CC(=O)Nc1ccc(S(=O)(=O)NCCSCc2ccco2)cc1	CYP2C9 inh 66, CYP2C19 inhib 60
CN(C)c1ccc(/C=C/c2nnnn2-c2ccccc2)cc1	none (no result: CYP2C9 inh, CYP2C19 inhib, CYP2C19 act, CYP2C9 activ)
CCCN(Cc1cc2cc(C)ccc2[nH]c1=O)S(C)(=O)=O	CYP2C9 inh 73, CYP2C19 inhib 88
C/C(=N\NS(=O)(=O)c1ccc(C)c([N+](=O)[O-])c1)c1cc2ccccc2o1	none
CCN1C(=O)CC(c2ccco2)Sc2ccccc21 (stereo not drawn)	CYP2C19 inhib 53
Cc1ccc(S(=O)(=O)NC(C)(C)CSc2nnc(Nc3ccccc3)s2)cc1	none
CCOC(=O)C(NC(C)=O)(OCc1ccc(F)cc1)C(F)(F)F (stereo not drawn)	CYP2C19 inhib 55
CCCc1ccc(/C=C2\C(=O)c3ccccc3C(O)=C2C(=O)OCC)cc1	CYP2C9 inh 92, CYP2C19 inhib 78
CC(=O)NCCOc1cccc2ccccc12	CYP2C19 inhib 56
CCn1c(CNC(=O)Cc2ccc(OC)cc2)nnc1SCC(=O)Nc1nccs1	none
CCC(=O)Nc1ccc(C(=O)NNC(=O)Cc2ccccc2)cc1	none (no result: CYP2C9 inh, CYP2C19 inhib, CYP2C19 act, CYP2C9 activ)
Cc1ccc(S(=O)(=O)Nc2ccccc2C(=O)Nc2ccc(S(=O)(=O)Nc3nccc(C)n3)cc2)cc1	none (no result: CYP2C9 inh, CYP2C19 inhib, CYP2C19 act, CYP2C9 activ)
c1ccc(CSc2nnnn2-c2ccccc2)cc1	CYP2C19 inhib 70.7
c1ccc(CCn2nnnc2C(c2cccnc2)N2CCN(c3ccccc3)CC2)cc1 (stereo not drawn)	CYP2C9 inh 72.7, CYP2C19 inhib 80.7
COc1ccc(NC(=O)CN(c2ccccc2)S(=O)(=O)N(C)C)cc1OC	none
CC1=CC(C)(C)n2c(O)c(N=N)c3cc(C)cc1c32	none (no result: CYP2C9 inh, CYP2C19 inhib, CYP2C19 act, CYP2C9 activ)
COC(=O)CC1SC(=O)NC1=Nc1ccccc1 (stereo not drawn)	none
Cn1cccc1Cc1nnc(SCC(=O)N2CCc3ccccc32)n1CCc1ccccc1	none
COC(=O)c1cccc(N(C(=O)c2cnccn2)C(C(=O)NCc2ccccc2)c2ccco2)c1 (stereo not drawn)	CYP2C19 inhib 71
